Six1-Eya2 blk = blocks human Six1 binding to Eya2; Q15475+O00167; AlphaScreen GST-Six1/His-Eya2 binding, biochemical; stronger effect = lower value; activity change, % (concentration not given with the values); 360,000 compounds, 0.56% hits; AID 651725; in the data active means activity change below about -65%; inconclusive means mostly about -30% to -63%; further: on the % scale 0 is the no-effect control and ±100 the full control effect
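AlphaScreen with GST-Six1 and His-Eya2 (5X mix: 250 nM and 500 nM), glutathione donor and nickel acceptor beads; buffer 50 mM Tris pH 8.0, 300 mM NaCl, 1 mM TCEP; 1 h at 37 C in the dark.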
MBNL1-CUG inh = inhibitors of human MBNL1 binding to CUG repeat RNA. TR-FRET MBNL1-His/biotin-(CUG)12 binding, 665/545 ratio. Potency, µM (highest dose often 57.5 µM), for the others: at the top dose activity change, negative = inhibition, hits mostly inhibitors. 280,000 compounds, 0.036% hits; active means well fitted inhibition curve with a large enough effect in the signal ratio, with a control signal flat, not every such curve was filed as active; inconclusive means small, poorly fitted or top-dose-only effect, or effect the other way, or a change in a side signal; inactive means no such curve, though single readings can be large or run the other way; the % refers to the signal ratio; further: potency means the concentration at half of the fitted maximal effect; on the % scale 0 is the no-effect control and ±100 the full control effect
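Compounds (final 92 nM to 58 uM) are added to His-tagged MBNL1 and biotin-(CUG)12, then terbium anti-His antibody and streptavidin-XL665 (5 nM final). After 60 min at room temperature, the 665/545 nm ratio is read.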
CtBP-E1A blk = inhibitors of CtBP/E1A interaction; AlphaScreen GST-E1A/His-CtBP binding, 1536-well; stronger effect = lower value; activity change, % (test concentration not listed); 340,000 compounds, 0.49% hits; in the data active means activity change below about -65%; inconclusive means mostly about -30% to -63%; further: on the % scale 0 is the no-effect control and ±100 the full control effect
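Homogeneous bead-based format: GST-tagged E1A captured on glutathione donor beads, His-tagged CtBP on nickel acceptor beads; compounds precede bead addition by 2 h at 37 °C.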
RORgamma inh = ROR gamma (mouse) transcription inhibition. Drosophila S2 Gal4-RORgamma UAS-luciferase reporter, 20 h. Potency, µM (top dose mostly 53.6 µM), inactives show top-dose activity change, negative = inhibition, actives largely listed as inhibitors. 310,000 compounds, 5.4% hits. AID 2551; further: potency means the concentration at half of the fitted maximal effect; on the % scale 0 is the no-effect control and ±100 the full control effect; nearly all actives have a fitted effect of over 60% in size
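Using a luciferase readout, inhibitors were identified by reduced reporter activity in Drosophila cells coexpressing a copper-inducible Gal4–ROR gamma fusion and UAS-driven Photinus luciferase, incubated 20 hr after 700 uM copper sulfate.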
CBFb RUNX1 block = CBF-beta/RUNX1 interaction disruption | 230,000 tested, under 10 active | Potency, µM (series often up to 59.8 µM), for the others: at the top dose activity, negative = inhibition, actives largely listed as inhibitors | AlphaScreen CBFb-His/RUNX1-biotin binding, biochemical | Q01196+Q13951 | AID 1477; further: % of control where 0% means no effect
Target sequence (Q01196 whole entry, looked up): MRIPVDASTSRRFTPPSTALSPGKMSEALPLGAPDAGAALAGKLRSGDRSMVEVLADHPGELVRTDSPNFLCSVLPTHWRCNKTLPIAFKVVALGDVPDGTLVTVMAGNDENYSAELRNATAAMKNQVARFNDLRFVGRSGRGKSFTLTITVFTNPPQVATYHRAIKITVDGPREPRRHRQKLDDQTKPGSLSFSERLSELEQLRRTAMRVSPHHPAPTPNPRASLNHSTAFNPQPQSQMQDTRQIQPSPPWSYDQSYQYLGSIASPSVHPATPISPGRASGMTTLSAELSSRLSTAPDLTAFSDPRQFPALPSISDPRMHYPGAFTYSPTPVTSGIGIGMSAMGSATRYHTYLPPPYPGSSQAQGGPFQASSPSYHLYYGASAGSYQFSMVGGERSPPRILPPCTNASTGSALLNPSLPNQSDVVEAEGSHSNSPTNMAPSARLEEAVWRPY
Target sequence (Q13951 whole entry, looked up): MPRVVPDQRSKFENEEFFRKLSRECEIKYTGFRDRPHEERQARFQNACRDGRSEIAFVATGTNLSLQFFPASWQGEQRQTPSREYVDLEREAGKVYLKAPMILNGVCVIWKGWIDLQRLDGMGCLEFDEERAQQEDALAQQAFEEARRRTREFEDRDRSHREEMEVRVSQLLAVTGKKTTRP
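AlphaScreen binding: CBFb-His and RUNX1-biotin (30 nM each) preincubated 20 min, compound added for 15 min, then nickel and streptavidin beads for 90 min, all at room temperature. Disruption of the interaction by any mechanism counts as activity.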
VP16 counter = Gal4-VP16 reporter inhibition counter-screen. 310,000 compounds, 3.5% hits. Potency, µM (doses to about 53.6 µM), without a hit: top-dose activity, negative = inhibition, actives largely listed as inhibitors. Drosophila S2 Gal4-VP16 UAS-luciferase, luminescence, 20 h. AID 2546;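 further: Gal4-VP16 expression switched on by copper sulfate through the metallothionein promoter; potency means the concentration at half of the fitted maximal effect; on the % scale 0 is the no-effect control and ±100 the full control effect; nearly all actives have a fitted effect of over 50% in size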
An asterisk follows results filed as active; ? = inconclusive; · = no result shown; [ ] = dose if it differs, or a comment. Most compounds without a hit are left out; they make up all but 5.5% or so of the library. Unless noted, the call rests on the fitted dose curve; in most records, active means well fitted curve in the direction sought with a large enough effect; inconclusive means small, poorly fitted or top-dose-only effect, or another doubt; inactive means no such curve, though single readings can be large; an effect the other way counts as inactive or inconclusive.

SMILES	Six1-Eya2 blk	MBNL1-CUG inh	CtBP-E1A blk	RORgamma inh	CBFb RUNX1 block	VP16 counter
C=CCSc1nc2sc3c(c2c(=O)n1CC)CCc1ccccc1-3	8	-2%	11	10µM*	-1%	?
c1ccc(CN=C2NN=C(c3ccccc3)CS2)cc1	-29	9%	-28	?	?	-76%
CC(C)OC(=O)[C@@H]1CC[C@H](C)[C@@H](CCC[C@@H]2CC=C[C@H](CC#N)O2)O1	·	·	·	?	-3%	4%
Cc1ccc(/C=N/Nc2nc3ccccc3[nH]2)s1	-14	?	15	4.5µM*	-2%	5µM*
COc1cccc(/C=N/NC(=O)c2cccs2)c1	-9	3%	-2	-40%	2%	-13%
COCc1cc(OC)nc(-c2csc(C)n2)n1	6	·	·	11µM*	-1%	-23%
CCOc1cc(/C=N/NC(=O)c2cccc([N+](=O)[O-])c2)ccc1OS(=O)(=O)c1ccccc1	-22	19%	-9	7.9µM*	-18%	14µM*
COc1cccc(/C(C)=N/NC(=O)c2ccc(N(C)C)cc2)c1	3	-1%	-9	?	2%	3%
Cc1ccc(NC2=CC(=O)c3sc(C)nc3C2=O)cc1	·	·	·	2.2µM*	13%	2.5µM*
Cc1csc(NC(=O)CSc2nnc(-c3ccc(S(=O)(=O)N4CCCC4)cc3)o2)n1	-4	10%	-10	13µM*	4%	-28%
CC(C)(C)c1ccc(C(=O)Nc2ccc(Cl)cc2)cc1	13	?	0	3%	1%	-5%
CCSc1ccccc1-c1nc(-c2ccncc2)no1	13	18%	·	-10%	·	5%
OC(c1ccccc1)c1nc(-c2cccs2)cs1 (configuration not stated)	4	·	6	·	·	·
CC(C)C1=NN(C(=O)c2ccccc2)C(O)(C(C)(C)C)C1 (configuration not stated)	16	-10%	0	4.5µM*	-1%	?
CCc1cc(C(=O)NNC(=O)CCl)sc1C	5	·	·	10µM*	9%	17%
CCCCCCCCCn1c2c(c(=N)c3c1CCC3)CCC2	7	-9%	-19	62%	2%	?
CC(C)Cn1c(-c2csc3c2CCCC3)n[nH]c1=S	-3	-7%	-17	2.8µM*	-10%	5µM*
CCOC(=O)c1c(NC(=O)C(NCCN(C)C)c2ccccc2)sc2c1CCCC2 (configuration not stated)	-19	-3%	-21	3.5µM*	·	11µM*
COC(=O)c1ccc2c(=O)n(CCCCCC(=O)O)c(=O)[nH]c2c1	10	8%	25	10µM*	0%	16µM*
CC(C)NC(=O)CSc1ccccc1C(=O)N1CCN(S(=O)(=O)Cc2ccccc2)CC1	0	·	-3	·	·	·
COC(=O)[C@H](C)N(Cc1ccc(Cl)c(Cl)c1)S(=O)(=O)CCN1CCN(c2ccccc2)CC1	4	·	2	·	·	·
Fc1ccccc1OCCn1c(=S)[nH]c2ccccc21	-23	12%	-9	5.6µM*	·	4.5µM*
C=CC[n+]1c(-c2ccc(OCC)cc2)csc1NNC(=O)Nc1ccccc1	?	-5%	-21	16µM*	-18%	?
CCC1=NN(C(=O)Cc2ccc([N+](=O)[O-])cc2)C(O)(C(C)(C)C)C1 (configuration not stated)	1	13%	-8	8.9µM*	7%	-9%
CCn1c(-c2cc(-c3ccc(C)c(C)c3)nc3ccccc23)n[nH]c1=S	·	24%	·	10µM*	-14%	-17%
SMILES	Six1-Eya2 blk	MBNL1-CUG inh	CtBP-E1A blk	RORgamma inh	CBFb RUNX1 block	VP16 counter
CC/C(CC(=O)C(F)(F)F)=N\NC(=O)/C(C#N)=C/N(C)C	-1	13%	2	7.1µM*	7%	?
CC(=O)NNC(=S)NC(=O)C(c1ccccc1)c1ccccc1	-5	25%	-22	?	2%	3%
COc1ccccc1C(=O)NNC(=S)NC(=O)c1cccs1	·	-4%	·	-3%	·	0%
Cc1ccc(S(=O)(=O)N2CCN(C(=O)c3cc(C4CC4)nn3-c3ccccc3)CC2)cc1	3	·	-2	·	·	·
C[C@H](CO)N1C[C@H](C)[C@@H](CN(C)C(=O)Nc2ccc3c(c2)OCO3)Oc2ccc(NC(=O)C3CCCCC3)cc2C1=O	-2	·	0	·	·	·
COc1cc(NC(C)CCCNC(C)C)c2ncccc2c1OC (configuration not stated)	-5	·	-14	·	·	·
Clc1nnc(Cl)c2c1ncn2Cc1ccccc1	6	5%	·	22%	·	-9%
COc1ccc(NC(=O)[C@H](C)NC(=O)C2CCN(S(=O)(=O)c3ccc(C)cc3)CC2)cc1	-7	2%	·	1%	·	4%
CC1=C(C)C(=O)C(N2CCOCC2)=CC1=O	-2	4%	-3	22µM*	1%	?
c1ccc(C2Nc3ccccc3-c3nc4ccccc4n32)nc1 (configuration not stated)	-25	-2%	?	8.9µM*	12%	-9%
Cn1nc(C(C)(C)C)cc1C(=O)NCc1ccc(N2CCCC2=O)cc1	-1	-7%	1	?	6%	0.56µM*
CCn1c2c(c(=N)c3c1CCC3)CCC2	-3	-10%	8	65%	7%	-29%
Cc1c(NS(=O)(=O)c2ccc([N+](=O)[O-])cc2)c(=O)n(-c2ccccc2)n1C	-6	?	-10	-14%	·	-6%
CN=c1scc(-c2ccco2)n1/N=C/c1ccc(O)c(O)c1	?	?	·	0.089µM*	-28%	0.71µM*
COc1ccc(-n2ccnc2CN2CCCC(CO)(Cc3cccc(OC)c3)C2)cc1 (configuration not stated)	16	1%	-8	11µM*	-11%	-9%
CNC(=S)N(CCc1c(C)[nH]c2ccc(OC)cc12)Cc1cc(OC)c(OC)c(OC)c1	-26	-21%	-16	17%	5%	-8%
O=[N+]([O-])c1ccc(COc2cccc(CNc3ccc(F)cc3)c2)cc1	?	29%	7	23%	-1%	5%
COC(=O)c1ccc(/C=C2\CCn3c2nc2cc(C(=O)O)ccc2c3=O)cc1	-66*	?	?	-2%	·	-11%
Cc1ccc(Sc2ncnc(N)c2[N+](=O)[O-])cc1	7	?	2	-41%	3%	2%
S=C(Nc1ccc(Br)cc1)NC1CCCCC1	-1	?	0	7.9µM*	8%	18µM*
O=C(c1cc(-c2ccc(O)cc2)on1)N1CCCCCC1	5	-8%	2	-2%	·	2%
